In the supplement of paper PMC10037445:
± gives the standard deviation of the averaged measurements. Whole data set: some 2,900 compounds, median “NF-kB SEAP reporter activity, fold change vs agonist alone” near 0.99, cut for the highest 2% near 2.6. Only a selection was taken, and the highest values are over-represented in it overall.

Experiments:
RAW-Dual [1] = test: NF-kB SEAP reporter activity, fold change vs agonist alone; higher = enhanced NF-kB activity
In short: (§1)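 RAW-Dual macrophages (50,000 cells/well in DMEM, 384-well plates) received 50 nL of library stock by pin tool, then a PRR agonist 1 h later, and were kept at 37 °C, 5% CO2. After 20 hours, supernatant was read for IRF by QuantiLuc luminescence and for NF-κB by QuantiBlue absorbance at 620 nm. Reporter activity is fold change over agonist-alone wells. Cytotoxic wells had IncuCyte confluency below 70% of agonist controls in both mask sets.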

RAW-Dual [2] = test: NF-kB SEAP reporter activity, fold change vs agonist alone; cytotoxicity flag (confluency mask): cytotoxic (confluency <70% of control); higher = enhanced NF-kB activity
In short: as §1

RAW-Dual [3] = test: NF-kB SEAP reporter activity, fold change vs agonist alone; cytotoxicity flag (confluency mask): not cytotoxic; higher = enhanced NF-kB activity
In short: as §1

[4] = library stock concentration (final ~1000-fold dilution): 10 mM, cytotoxicity flag (confluency mask): cytotoxic (confluency <70% of control), agonist: MPLA (TLR4) […]
[5] = agonist: ODN 1826 (TLR9) 0.5 ug/mL
[6] = agonist: Pam2CSK4 (TLR2/6) 0.1 ug/mL
[7] = agonist: Pam3CSK4 (TLR2/1) 0.1 ug/mL
[8] = library stock concentration (final ~1000-fold dilution): 10 mM, cytotoxicity flag (confluency mask): not cytotoxic, agonist: Imiquimod (TLR7) […]
[9] = library stock concentration (final ~1000-fold dilution): 10 mM, cytotoxicity flag (confluency mask): not cytotoxic, agonist: MPLA (TLR4) […]
[10] = library stock concentration (final ~1000-fold dilution): 10 mM, cytotoxicity flag (confluency mask): cytotoxic (confluency <70% of control), agonist: Imiquimod (TLR7) […]

For C=CC(=O)Nc1cc(Nc2nccc(-c3cn(C)c4ccccc34)n2)c(OC)cc1N(C)CCN(C)C.CS(=O)(=O)O, the “NF-kB SEAP reporter activity” value (RAW-Dual [1]; [4]) was 1.91.
C=CC(=O)Nc1cc(Nc2nccc(-c3cn(C)c4ccccc34)n2)c(OC)cc1N(C)CCN(C)C.CS(=O)(=O)O (library stock concentration (final ~1000-fold dilution): 10 mM) was tested, and the “NF-kB SEAP reporter activity” value (RAW-Dual [2]; agonist: LPS (TLR4) 0.1 ug/mL) was 2.39, the “NF-kB SEAP reporter activity” value (RAW-Dual [2]; [5]) was 0.214 and the “NF-kB SEAP reporter activity” value (RAW-Dual [2]; [6]) was 1.28. For the same compound, the “NF-kB SEAP reporter activity” value (RAW-Dual [2]; [7]) was 0.898.
With O=[N+]([O-])c1ccc(Nc2ccccc2-c2ccccc2)c2nonc12 (library stock concentration (final ~1000-fold dilution): 10 mM) the “NF-kB SEAP reporter activity” value (RAW-Dual [3]; agonist: LPS (TLR4) 0.1 ug/mL) was 2.02, the “NF-kB SEAP reporter activity” value (RAW-Dual [3]; [5]) was 1.02 and the “NF-kB SEAP reporter activity” value (RAW-Dual [3]; [6]) was 0.555. For the same compound, the “NF-kB SEAP reporter activity” value (RAW-Dual [3]; [7]) was 0.754.
O=[N+]([O-])c1ccc(Nc2ccccc2-c2ccccc2)c2nonc12 was tested, and the “NF-kB SEAP reporter activity” value (RAW-Dual [1]; [8]) was 0.973 and the “NF-kB SEAP reporter activity” value (RAW-Dual [1]; [9]) was 1.33.
For CC(C)(C)C(=O)N1N=CCC1c1ccccc1 (stereo not drawn) (library stock concentration (final ~1000-fold dilution): 10 mM), the “NF-kB SEAP reporter activity” value (RAW-Dual [3]; agonist: LPS (TLR4) 0.1 ug/mL) was 1.02 ± 0.095, the “NF-kB SEAP reporter activity” value (RAW-Dual [3]; [5]) was 0.9171 ± 0.0045 and the “NF-kB SEAP reporter activity” value (RAW-Dual [3]; [6]) was 0.983 ± 0.09. The “NF-kB SEAP reporter activity” value (RAW-Dual [3]; [7]) was 1.3 ± 0.015.
For CC(C)(C)C(=O)N1N=CCC1c1ccccc1 (stereo not drawn), the “NF-kB SEAP reporter activity” value (RAW-Dual [1]; [8]) was 0.871 ± 0.094 and the “NF-kB SEAP reporter activity” value (RAW-Dual [1]; [9]) was 1.025 ± 0.0035.
With O=C(C=Cn1cnc(-c2cc(C(F)(F)F)cc(C(F)(F)F)c2)n1)NNc1cnccn1 (library stock concentration (final ~1000-fold dilution): 10 mM) the “NF-kB SEAP reporter activity” value (RAW-Dual [3]; agonist: LPS (TLR4) 0.1 ug/mL) was 0.255, the “NF-kB SEAP reporter activity” value (RAW-Dual [3]; [5]) was 0.841 and the “NF-kB SEAP reporter activity” value (RAW-Dual [3]; [6]) was 0.42. For the same compound, the “NF-kB SEAP reporter activity” value (RAW-Dual [3]; [7]) was 0.428.
For O=C(C=Cn1cnc(-c2cc(C(F)(F)F)cc(C(F)(F)F)c2)n1)NNc1cnccn1, the “NF-kB SEAP reporter activity” value (RAW-Dual [1]; [8]) was 1.41 and the “NF-kB SEAP reporter activity” value (RAW-Dual [1]; [9]) was 0.523.
Cc1ccc(NC(=O)c2ccc(CN3CCC(N(C)C)C3)c(C(F)(F)F)c2)cc1Nc1nccc(-c2cncnc2)n1 (stereo not drawn) was tested, and the “NF-kB SEAP reporter activity” value (RAW-Dual [1]; [10]) was 2.42 and the “NF-kB SEAP reporter activity” value (RAW-Dual [1]; [4]) was 1.36.
Cc1ccc(NC(=O)c2ccc(CN3CCC(N(C)C)C3)c(C(F)(F)F)c2)cc1Nc1nccc(-c2cncnc2)n1 (stereo not drawn) (library stock concentration (final ~1000-fold dilution): 10 mM) was tested, and the “NF-kB SEAP reporter activity” value (RAW-Dual [2]; agonist: LPS (TLR4) 0.1 ug/mL) was 0.247, the “NF-kB SEAP reporter activity” value (RAW-Dual [2]; [5]) was 0.833 and the “NF-kB SEAP reporter activity” value (RAW-Dual [2]; [6]) was 1.4. The “NF-kB SEAP reporter activity” value (RAW-Dual [2]; [7]) was 1.16.
Cc1nc(NC(=O)N2CCCC2C(N)=O)sc1-c1ccnc(C(C)(C)C(F)(F)F)c1 (stereo not drawn) was tested, and the “NF-kB SEAP reporter activity” value (RAW-Dual [1]; [8]) was 1.35 and the “NF-kB SEAP reporter activity” value (RAW-Dual [1]; [9]) was 1.13.
In the case of Cc1nc(NC(=O)N2CCCC2C(N)=O)sc1-c1ccnc(C(C)(C)C(F)(F)F)c1 (stereo not drawn) (library stock concentration (final ~1000-fold dilution): 10 mM), the “NF-kB SEAP reporter activity” value (RAW-Dual [3]; agonist: LPS (TLR4) 0.1 ug/mL) is reported as 1.65, the “NF-kB SEAP reporter activity” value (RAW-Dual [3]; [5]) is reported as 1.78 and the “NF-kB SEAP reporter activity” value (RAW-Dual [3]; [6]) is reported as 1.43. The “NF-kB SEAP reporter activity” value (RAW-Dual [3]; [7]) was 1.09.
With C=CC(=O)NC1CCOCC1Nc1ncc2cc(-c3c(Cl)c(OC)cc(OC)c3Cl)ccc2n1 (stereo not drawn) the “NF-kB SEAP reporter activity” value (RAW-Dual [1]; [8]) was 0.68 and the “NF-kB SEAP reporter activity” value (RAW-Dual [1]; [9]) was 0.869.
With C=CC(=O)Nc1cccc(C)c1Nc1ncc2cc(-c3c(Cl)c(OC)cc(OC)c3Cl)ccc2n1 the “NF-kB SEAP reporter activity” value (RAW-Dual [1]; library stock concentration (final ~1000-fold dilution): 2 mM, cytotoxicity flag (confluency mask): not cytotoxic, agonist: Imiquimod (TLR7) […]) was 1.08 and the “NF-kB SEAP reporter activity” value (RAW-Dual [1]; library stock concentration (final ~1000-fold dilution): 2 mM, cytotoxicity flag (confluency mask): not cytotoxic, agonist: MPLA (TLR4) […]) was 1.2.
In the case of C=CC(=O)Nc1cccc(C)c1Nc1ncc2cc(-c3c(Cl)c(OC)cc(OC)c3Cl)ccc2n1 (library stock concentration (final ~1000-fold dilution): 2 mM), the “NF-kB SEAP reporter activity” value (RAW-Dual [3]; agonist: LPS (TLR4) 0.1 ug/mL) is reported as 1.04, the “NF-kB SEAP reporter activity” value (RAW-Dual [3]; [5]) is reported as 1.08 and the “NF-kB SEAP reporter activity” value (RAW-Dual [3]; [6]) is reported as 0.531. For the same compound, the “NF-kB SEAP reporter activity” value (RAW-Dual [3]; [7]) was 0.89.
With C=CC(=O)NC1CCOCC1Nc1ncc2cc(-c3c(Cl)c(OC)cc(OC)c3Cl)ccc2n1 (stereo not drawn) (library stock concentration (final ~1000-fold dilution): 10 mM) the “NF-kB SEAP reporter activity” value (RAW-Dual [3]; agonist: LPS (TLR4) 0.1 ug/mL) was 0.691, the “NF-kB SEAP reporter activity” value (RAW-Dual [3]; [5]) was 0.827 and the “NF-kB SEAP reporter activity” value (RAW-Dual [3]; [6]) was 0.34. The “NF-kB SEAP reporter activity” value (RAW-Dual [3]; [7]) was 0.478.
In the case of C=CC(=O)N1CCN(CCCn2c(=O)c(-c3c(Cl)c(OC)cc(OC)c3Cl)cc3cnc(NC)nc32)CC1 (library stock concentration (final ~1000-fold dilution): 10 mM), the “NF-kB SEAP reporter activity” value (RAW-Dual [3]; agonist: LPS (TLR4) 0.1 ug/mL) is reported as 3.2, the “NF-kB SEAP reporter activity” value (RAW-Dual [3]; [5]) is reported as 1.05 and the “NF-kB SEAP reporter activity” value (RAW-Dual [3]; [6]) is reported as 0.933. The “NF-kB SEAP reporter activity” value (RAW-Dual [3]; [7]) was 1.15.
For C=CC(=O)N1CCN(CCCn2c(=O)c(-c3c(Cl)c(OC)cc(OC)c3Cl)cc3cnc(NC)nc32)CC1, the “NF-kB SEAP reporter activity” value (RAW-Dual [1]; [8]) was 0.952 and the “NF-kB SEAP reporter activity” value (RAW-Dual [1]; [9]) was 1.23.
In the case of CC(C)(C)NC(=O)C1CCC2C3CCC4NC(=O)C=CC4(C)C3CCC12C (stereo not drawn) (library stock concentration (final ~1000-fold dilution): 10 mM), the “NF-kB SEAP reporter activity” value (RAW-Dual [3]; agonist: LPS (TLR4) 0.1 ug/mL) is reported as 0.988, the “NF-kB SEAP reporter activity” value (RAW-Dual [3]; [5]) is reported as 0.946 and the “NF-kB SEAP reporter activity” value (RAW-Dual [3]; [6]) is reported as 0.943. For the same compound, the “NF-kB SEAP reporter activity” value (RAW-Dual [3]; [7]) was 0.998.
With CC(C)(C)NC(=O)C1CCC2C3CCC4NC(=O)C=CC4(C)C3CCC12C (stereo not drawn) the “NF-kB SEAP reporter activity” value (RAW-Dual [1]; [8]) was 0.218 and the “NF-kB SEAP reporter activity” value (RAW-Dual [1]; [9]) was 1.07.
For COc1ccc(-c2oc3c(CC=C(C)C)c(O)cc(O)c3c(=O)c2OC2OC(C)C(O)C(O)C2O)cc1 (stereo not drawn) (library stock concentration (final ~1000-fold dilution): 10 mM), the “NF-kB SEAP reporter activity” value (RAW-Dual [2]; agonist: LPS (TLR4) 0.1 ug/mL) was 2.22, the “NF-kB SEAP reporter activity” value (RAW-Dual [2]; [5]) was 0.553 and the “NF-kB SEAP reporter activity” value (RAW-Dual [2]; [6]) was 0.251. The “NF-kB SEAP reporter activity” value (RAW-Dual [2]; [7]) was 0.457.
COc1ccc(-c2oc3c(CC=C(C)C)c(O)cc(O)c3c(=O)c2OC2OC(C)C(O)C(O)C2O)cc1 (stereo not drawn) was tested, and the “NF-kB SEAP reporter activity” value (RAW-Dual [1]; [10]) was 1.82 and the “NF-kB SEAP reporter activity” value (RAW-Dual [1]; [4]) was 1.45.
For CSC1(C(=O)Nc2ccc3[nH]nc(-c4ccc(OC(C)C)nc4)c3c2)CCN(CC(=O)N2CC=C(c3ccc(-c4ncn(C)n4)cc3)CC2)C1 (stereo not drawn) (library stock concentration (final ~1000-fold dilution): 10 mM), the “NF-kB SEAP reporter activity” value (RAW-Dual [3]; agonist: LPS (TLR4) 0.1 ug/mL) was 0.407, the “NF-kB SEAP reporter activity” value (RAW-Dual [3]; [5]) was 0.343 and the “NF-kB SEAP reporter activity” value (RAW-Dual [3]; [6]) was 0.0837. For the same compound, the “NF-kB SEAP reporter activity” value (RAW-Dual [3]; [7]) was 0.136.
CSC1(C(=O)Nc2ccc3[nH]nc(-c4ccc(OC(C)C)nc4)c3c2)CCN(CC(=O)N2CC=C(c3ccc(-c4ncn(C)n4)cc3)CC2)C1 (stereo not drawn) was tested, and the “NF-kB SEAP reporter activity” value (RAW-Dual [1]; [8]) was 0.202 and the “NF-kB SEAP reporter activity” value (RAW-Dual [1]; [9]) was 0.321.
For CC(C)(C)c1nc(-c2ccc(NC(=O)Nc3cccc(C(F)(F)F)c3)c3ccccc23)c2c(N)nccn12, the “NF-kB SEAP reporter activity” value (RAW-Dual [1]; [10]) was 0.139 and the “NF-kB SEAP reporter activity” value (RAW-Dual [1]; [4]) was 0.252.
